A short description of experiment [1]: qHTS assay to identify small molecule agonists of the estrogen receptor alpha (ER-alpha) signaling pathway in the presence of an antagonist - cell viability counter screen (AID 1259386).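 Note: cells exposed to compounds for 22 h at 37 °C before the viability read; nearly all actives have a fitted effect of over 30% in size.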 Note: potency is the fitted concentration of half-maximal effect. The method, boiled down:
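Viability counter screen using VM7Luc4E2 (full-length ER-alpha, four ERE-luciferase). The cells were treated with compounds alongside ICI-182,780 10.0nM for 22hr, and live-cell protease fluorescence was quantified with CellTiter-Fluor.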
On the technique in general: qHTS replaces the single test concentration by a dilution series.

The target of experiment [2] is Progesterone receptor (Homo sapiens) (UniProt P06401). Nature of the experiment: qHTS assay to identify small molecule agonists of the progesterone receptor (PR) signaling pathway (AID 1346784; calls by dose curve; note: nearly all actives have a fitted effect of over 30% in size). The method, boiled down: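 Agonist mode, quantitative HTS format in a HEK 293T line expressing a UAS-controlled beta-lactamase reporter; 16 hr compound exposure at 37C in 2% charcoal-stripped FBS, then LiveBLAzer B/G FRET fluorescence.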
Chain of Progesterone receptor (Homo sapiens) (P06401 whole entry, looked up): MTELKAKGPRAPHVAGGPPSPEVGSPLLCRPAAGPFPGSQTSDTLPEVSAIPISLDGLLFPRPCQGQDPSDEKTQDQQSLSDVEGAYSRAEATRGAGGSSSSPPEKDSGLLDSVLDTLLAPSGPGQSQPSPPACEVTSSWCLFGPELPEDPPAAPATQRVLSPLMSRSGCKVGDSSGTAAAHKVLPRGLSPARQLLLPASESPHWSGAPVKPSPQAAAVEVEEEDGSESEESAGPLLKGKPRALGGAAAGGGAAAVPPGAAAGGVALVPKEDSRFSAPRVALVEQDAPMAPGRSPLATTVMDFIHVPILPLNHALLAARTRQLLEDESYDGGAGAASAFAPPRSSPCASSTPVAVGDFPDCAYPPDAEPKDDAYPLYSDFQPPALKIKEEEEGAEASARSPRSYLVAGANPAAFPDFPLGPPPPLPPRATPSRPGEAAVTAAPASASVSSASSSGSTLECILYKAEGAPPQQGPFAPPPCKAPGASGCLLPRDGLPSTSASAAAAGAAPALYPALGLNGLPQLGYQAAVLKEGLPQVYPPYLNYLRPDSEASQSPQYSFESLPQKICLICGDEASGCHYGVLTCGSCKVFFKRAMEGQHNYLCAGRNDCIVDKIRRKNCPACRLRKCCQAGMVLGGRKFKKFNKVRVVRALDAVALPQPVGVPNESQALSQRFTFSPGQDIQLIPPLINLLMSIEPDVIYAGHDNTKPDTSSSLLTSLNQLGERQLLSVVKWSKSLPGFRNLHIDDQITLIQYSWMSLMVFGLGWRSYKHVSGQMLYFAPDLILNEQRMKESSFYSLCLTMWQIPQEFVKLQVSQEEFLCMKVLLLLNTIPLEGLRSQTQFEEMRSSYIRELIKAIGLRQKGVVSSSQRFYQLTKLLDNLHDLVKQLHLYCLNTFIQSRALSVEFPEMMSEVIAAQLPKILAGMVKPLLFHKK

For experiment [3] the target is unchanged. Briefly: qHTS assay to identify small molecule antagonists of the progesterone receptor (PR) signaling pathway (AID 1346795; active = well fitted inhibition curve with a large enough effect in the signal ratio in the repeat runs, not every such curve was filed as active; the % refers to the signal ratio; note: potency is the fitted concentration of half-maximal effect). In a few lines: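 HEK293T PR-UAS-bla reporter cells in charcoal-stripped serum (2%) received compound after a 6 hr settling period, followed by R5020 agonist at 1 nM final; 16 hr incubation preceded the FRET substrate step and fluorescence measurement.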

Experiment [4] can be described thus: qHTS assay to identify small molecule antagonists of the progesterone receptor (PR) signaling pathway - cell viability counter screen (AID 1346798). Note: series mostly up to about 92 µM; nearly all actives have a fitted effect of over 50% in size. The method, boiled down: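 Same-well multiplex: after 16 hr at 37C with compound and R5020 stimulation, HEK293T cells carrying a UAS-bla reporter received LiveBLAzer substrate (2 hr RT), then CellTiter-Glo (30 min RT) for luminescent viability.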

Experiment [5] is described as follows: qHTS assay to identify small molecule agonists of the progesterone receptor (PR) signaling pathway - cell viability counter screen (AID 1346799; calls by dose curve; note: nearly all actives have a fitted effect of over 45% in size). The method, boiled down: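 Counter screen for cytotoxicity: compound-treated PR-UAS-bla HEK293T cells (16 hr, 37C, 5% CO2) were assayed with CellTiter-Glo, luminescence measured after 30 min at room temperature.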

Experiment [6] in a line: qHTS assay to identify small molecule antagonists of the TGF-beta/Smad signaling pathway - cell viability counter screen (AID 1346824). Note: nearly all actives have a fitted effect of over 50% in size. The method, boiled down: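 SBE-bla HEK 293T cells, incubated overnight, then compound plus 0.25 ng/mL TGF-beta1 (stock added) for 5 hr at 37 C. Viability was read in the same wells by CellTiter-Glo luminescence after 30 min at room temperature.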

Experiment [7] in a line: qHTS assay to identify small molecule agonists of the TGF-beta/Smad signaling pathway - cell viability counter screen (AID 1346829). Note: top concentration of the series differs between compounds; nearly all actives have a fitted effect of over 45% in size. In a few lines: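 HEK 293T SBE-bla line, 5 hr compound exposure at 37 C, multiplexed CellTiter-Glo viability read by luminescence.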
Experiment [8] can be described thus: qHTS assay to identify small molecule agonists of the TGF-beta/Smad signaling pathway (AID 1346859; active = well fitted activation curve with a large enough effect in the signal ratio in the repeat runs, not every such curve was filed as active; the % refers to the signal ratio; note: series mostly up to about 77 µM). In a few lines:
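Smad-responsive beta-lactamase reporter cells (HEK 293T) received compounds from DMSO stocks after overnight attachment, were incubated 5 hr, then treated 2 hr with FRET substrate before dual-emission fluorescence measurement (405 nm excitation).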

Experiment [9] concerns the target Thyrotropin-releasing hormone receptor (Homo sapiens) (UniProt P34981). Nature of the experiment: qHTS assay to identify small molecule antagonists of the thyrotropin-releasing hormone receptor (TRHR) signaling pathway (AID 1346877; active = well fitted inhibition curve with a large enough effect in the repeat runs, not every such curve was filed as active; note: series mostly up to about 51 µM). The method, boiled down: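 Following an 18 h incubation at 37 °C and a 2 h calcium dye load, TRHR-HEK293 cells were exposed to compound (5 min, room temperature) and challenged with TRH, 1 nM final.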

The target is the same in experiment [10]. Nature of the experiment: qHTS assay to identify small molecule agonists of the thyrotropin-releasing hormone receptor (TRHR) signaling pathway (AID 1346891; calls by dose curve;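 note: HEK293 cells expressing TRHR with calcium dye readout; series mostly up to about 58 µM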). The method, boiled down: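 Agonist-mode calcium mobilisation screen: TRHR-transfected HEK293 cells cultured overnight (18 h), dye-loaded for 2 h at 37 °C, exposed to compounds, and monitored by fluorescence for 3 min.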

25 compounds from PubChem BioAssay (Tox21) can be followed below.

The structures appear in SMILES notation. Values joined by “and” are separate entries in the source; they are usually repeats but may differ in a detail not shown here. Equal entries are not always repeated. Results filed as inconclusive are left out. Active and inactive are the calls of the source. Unless noted, calls come from the whole dose curve; as a rule, active = well fitted curve in the direction sought with a large enough effect in the repeat runs; inconclusive = weak or mixed curves; inactive = no such curve, though single readings can be large; an effect the other way counts as inactive or inconclusive.

Chain of Thyrotropin-releasing hormone receptor (Homo sapiens) (P34981 whole entry, looked up): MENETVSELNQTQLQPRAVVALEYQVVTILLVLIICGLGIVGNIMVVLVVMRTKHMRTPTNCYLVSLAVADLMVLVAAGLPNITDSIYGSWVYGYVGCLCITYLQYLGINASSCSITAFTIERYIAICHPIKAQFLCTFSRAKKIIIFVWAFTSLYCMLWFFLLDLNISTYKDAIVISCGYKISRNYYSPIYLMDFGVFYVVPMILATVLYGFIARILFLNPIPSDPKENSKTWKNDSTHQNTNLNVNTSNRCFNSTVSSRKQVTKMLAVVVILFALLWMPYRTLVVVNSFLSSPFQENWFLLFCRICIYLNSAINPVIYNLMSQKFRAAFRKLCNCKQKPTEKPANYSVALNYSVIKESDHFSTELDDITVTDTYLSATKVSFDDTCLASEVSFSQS

For the compound `CS(=O)(=O)Nc1ccc([N+](=O)[O-])cc1Oc1ccccc1`, the Potency in [1] is 48.6 µM (active) and 26.6 µM (active). The Potency result in experiment [2], in experiment [3], in [4], in [5], in experiment [6] and in experiment [7] was “inactive” throughout. Also, in [10], the Potency result was “inactive”. Also, the compound was called inactive in experiment [8] and in experiment [9].

`Cc1ccc(N)c(S(=O)(=O)O)c1`: the Potency result in experiment [1], in experiment [2], in experiment [3], in experiment [4], in experiment [5] and in [6] was “inactive” throughout. In addition, the Potency result in experiment [7] and in experiment [10] was “inactive” each time. In addition, the outcome in experiment [8] and in experiment [9] was inactive.

As to `O=C1O[C@H](CO)[C@@H](O)[C@H](O)[C@H]1O`, the Potency result in experiment [1], in experiment [2], in [3], in experiment [4], in experiment [5] and in experiment [6] was “inactive” throughout. Besides, the Potency entry in experiment [7] and in experiment [10] was “inactive” in each case. Besides, the result in experiment [8] and in [9] was inactive.

With `Nc1nc2ncc(CNc3ccc(C(=O)N[C@@H](CCC(=O)O)C(=O)O)cc3)nc2c(=O)[nH]1`, the Potency result in experiment [1], in experiment [2], in experiment [3], in experiment [4], in experiment [5] and in [6] was “inactive” each time. For the same compound, the Potency result in experiment [7] is “inactive”. Besides, the compound was called inactive in experiment [8].

With `Nc1c(S(=O)(=O)O)cc(Br)c2c1C(=O)c1ccccc1C2=O`, the Potency in experiment [1] was 30.6 µM (active). The Potency result in [2], in [3], in experiment [4], in experiment [5], in [6] and in [7] was “inactive” in each case. The call in experiment [8] and in [9] was inactive.

In the case of `Clc1cc(Cl)c(Cl)cc1Cl`, the Potency result in experiment [1], in experiment [2], in [3], in [4], in experiment [5] and in experiment [6] was “inactive” throughout. The Potency result in [7] was “inactive”. The result in experiment [8] was inactive.

On to `C=C(C)C(=O)OCCCCCC`, for which the Potency entry in experiment [1], in [2], in [3], in [4], in experiment [5] and in experiment [6] was “inactive” each time. In addition, the Potency result in experiment [7] and in experiment [10] was “inactive” in each case. The compound was called inactive in experiment [8] and in experiment [9].

On to `Oc1ccc2ccccc2c1`, for which the Potency entry in [1], in experiment [2], in experiment [4], in experiment [5], in experiment [6] and in experiment [7] was “inactive” in each case. Also, the Potency in experiment [3] was 48.6 µM (active). In [8], the outcome was inactive.

With `OC1CCCC1`, the Potency result in experiment [1], in experiment [2], in experiment [3], in experiment [4], in experiment [5] and in [6] was “inactive” each time. Also, the Potency result in experiment [7] and in experiment [10] was “inactive” throughout. In addition, the outcome in [8] and in experiment [9] was inactive.

For the compound `CS(=O)(=O)c1ccc([C@@H](O)[C@@H](CO)NC(=O)C(Cl)Cl)cc1`, the Potency result in experiment [1], in experiment [2], in [3], in [4], in experiment [5] and in experiment [6] was “inactive” throughout. Further, the Potency entry in experiment [7] was “inactive”. Also, in [8], the result was inactive.

Regarding `CCCCCCCCCCC=CC1CC(=O)OC1=O` (stereo unspecified), the Potency entry in experiment [1], in experiment [2], in [3], in experiment [4], in experiment [5] and in experiment [6] was “inactive” in each case. In addition, the Potency entry in [7] was “inactive”. The compound was classed as inactive in [8].

On to `Nc1cc(-c2ccncc2)c[nH]c1=O`, for which the Potency entry in experiment [1], in experiment [2], in experiment [3], in experiment [4], in experiment [5] and in [6] was “inactive” throughout. Besides, the Potency result in experiment [7] and in [10] was “inactive” each time. Besides, the outcome in experiment [8] and in [9] was inactive.

In the case of `CC(C)(C)C1CCC(O)CC1` (stereo unspecified), the Potency entry in experiment [1], in experiment [2], in [3], in experiment [4], in [5] and in experiment [6] was “inactive” in each case. For the same compound, the Potency result in experiment [7] and in [10] was “inactive” throughout. Moreover, the compound was classed as inactive in [8] and in experiment [9].

On to `CCCCOCCO`, for which the Potency result in experiment [1], in experiment [2], in experiment [3], in [4], in [5] and in experiment [6] was “inactive” in each case. The Potency result in experiment [7] and in experiment [10] was “inactive” in each case. Besides, the outcome in experiment [8] and in experiment [9] was inactive.

As to `O=C(O)c1ccc([N+](=O)[O-])cc1`, the Potency entry in experiment [1], in experiment [2], in [3], in experiment [4], in experiment [5] and in experiment [6] was “inactive” each time. For the same compound, the Potency entry in experiment [7] and in experiment [10] was “inactive” each time. Moreover, the result in experiment [8] and in [9] was inactive.

Regarding `O=c1c(-c2ccc(O)cc2)coc2cc(O)ccc12`, the Potency entry in [1], in experiment [2], in experiment [3], in [4], in [5] and in experiment [6] was “inactive” in each case. In addition, in experiment [7], the Potency result is “inactive”. Moreover, the compound was classed as inactive in experiment [8].

Regarding `NC(=O)/N=N/C(N)=O`, the Potency result in experiment [1], in experiment [2], in experiment [3], in experiment [4], in [5] and in experiment [6] was “inactive” in each case. Further, the Potency entry in experiment [7] and in [10] was “inactive” throughout. The compound was classed as inactive in [8] and in experiment [9].

On to `CC(=O)CCc1ccccc1`, for which the Potency result in [1], in [2], in [3], in [4], in [5] and in experiment [6] was “inactive” each time. In addition, the Potency entry in [7] is “inactive”. In [8], the outcome was inactive.

Regarding `c1ccc2ccccc2c1`, the Potency entry in experiment [1], in experiment [2], in experiment [3], in [4], in experiment [5] and in experiment [6] was “inactive” throughout. For the same compound, the Potency entry in [7] and in [10] was “inactive” each time. In addition, the compound was classed as inactive in experiment [8] and in [9].

`O=S(=O)(O)CCS`: the Potency entry in experiment [1], in experiment [2], in [3], in experiment [4], in experiment [5] and in experiment [6] was “inactive” throughout. Also, the Potency result in [7] and in experiment [10] was “inactive” throughout. Also, the compound was called inactive in experiment [8] and in experiment [9].

On to `COCC(=O)O`, for which the Potency result in experiment [1], in experiment [2], in [3], in [4], in experiment [5] and in experiment [6] was “inactive” each time. Besides, the Potency entry in experiment [7] is “inactive”. The result in [8] was inactive.

On to `OCCOCCOCCOCCO`, for which the Potency entry in experiment [1], in experiment [2], in experiment [3], in experiment [4], in experiment [5] and in experiment [6] was “inactive” each time. The Potency result in experiment [7] and in experiment [10] was “inactive” in each case. The compound was classed as inactive in experiment [8] and in experiment [9].

For `Cc1ccc(C)c(C)c1`, the Potency entry in [1], in [2], in experiment [3], in experiment [4], in experiment [5] and in experiment [6] was “inactive” each time. In addition, the Potency entry in [7] and in experiment [10] was “inactive” each time. For the same compound, the call in experiment [8] and in experiment [9] was inactive.

For `NCCNCCNCCNCCN`, the Potency result in [1], in experiment [2], in experiment [3], in experiment [4], in [5] and in [6] was “inactive” each time. Further, the Potency result in experiment [7] was “inactive”. Moreover, the result in [8] was inactive.

Turning to `Cc1cc(=O)[nH]c(C(C)C)n1`, the Potency entry in [1], in experiment [2], in experiment [3], in experiment [4], in experiment [5] and in experiment [6] was “inactive” throughout. Moreover, the Potency entry in experiment [7] and in experiment [10] was “inactive” in each case. The compound was called inactive in [8] and in experiment [9].
